Assay outcomes as filed in PubChem.
Pol beta inh = blocks human DNA polymerase beta activity | Pol beta primer extension/strand displacement, fluorescence kinetic | Potency, µM (highest dose often 114 µM), inactives show top-dose activity change, negative = inhibition, actives largely listed as inhibitors | 340,000 compounds, 1.3% hits; note: % is set by controls: 0 for no effect and ±100 for the full control effect
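10 nM enzyme + cpd, 15 min RT; start with substrate 50 nM final; read 0 min and after 10 min RT. Corrected, normalized data; 4-parameter Hill curve fit.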
POLK inh = DNA polymerase kappa (human) inhibition; Potency, µM (top dose mostly 107 µM), without a hit: top-dose activity, negative = inhibition, actives largely listed as inhibitors; purified Pol kappa, fluorescent DNA synthesis assay, 10 min; 400,000 compounds, 0.53% hits; AID 588579; Q9UBT6; note: % is set by controls: 0 for no effect and ±100 for the full control effect
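10 nM Pol kappa preincubated 15 min at room temperature with compounds, then reaction started with substrate at 50 nM final. Fluorescence read kinetically at 0 and 10 min; buffer-only wells served as negative control.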
Pol eta inh-1 = inhibitors of human DNA polymerase eta | Potency, µM (top dose mostly 114 µM), without a hit: top-dose activity change, negative = inhibition, actives largely listed as inhibitors | recombinant Pol eta, fluorescent DNA replication assay | AID 588591 | 390,000 compounds, 1.2% hits; note: % is set by controls: 0 for no effect and ±100 for the full control effect
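Fluorescent replication assay: 50 nM final substrate added after a 15 min room-temperature compound preincubation with 10 nM enzyme. Signal taken at 0 min and again at 10 min.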
APE1 inh = inhibitors of human APE1 endonuclease; recombinant APE1, TAMRA/BHQ-2 abasic DNA cleavage fluorescence; 350,000 compounds, 0.35% hits; P27695; Potency, µM (doses to about 65.8 µM), without a hit: at the top dose activity change, negative = inhibition, actives largely listed as inhibitors;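 note: plate controls were vehicle for no effect and reference inhibitor for full effect; nearly all actives have a fitted effect of over 55% in size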
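Kinetic fluorescence read (525 ex/598 em nm, three reads 60 s apart) of AP-site incision; signal = third minus first read. Enzyme 0.75 nM, dual-labelled THF duplex 50 nM, compound preincubation 15 min RT.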
POLI inh = DNA polymerase iota (human) inhibition | Q9UNA4 | Pol iota fluorescent replication assay, 10 min | Potency, µM (titrated, usually from 115 µM), without a hit: at the top dose activity, negative = inhibition, most hits filed as inhibitors | 390,000 compounds, 1% hits | AID 588590
Target sequence (Q9UNA4 whole entry, looked up): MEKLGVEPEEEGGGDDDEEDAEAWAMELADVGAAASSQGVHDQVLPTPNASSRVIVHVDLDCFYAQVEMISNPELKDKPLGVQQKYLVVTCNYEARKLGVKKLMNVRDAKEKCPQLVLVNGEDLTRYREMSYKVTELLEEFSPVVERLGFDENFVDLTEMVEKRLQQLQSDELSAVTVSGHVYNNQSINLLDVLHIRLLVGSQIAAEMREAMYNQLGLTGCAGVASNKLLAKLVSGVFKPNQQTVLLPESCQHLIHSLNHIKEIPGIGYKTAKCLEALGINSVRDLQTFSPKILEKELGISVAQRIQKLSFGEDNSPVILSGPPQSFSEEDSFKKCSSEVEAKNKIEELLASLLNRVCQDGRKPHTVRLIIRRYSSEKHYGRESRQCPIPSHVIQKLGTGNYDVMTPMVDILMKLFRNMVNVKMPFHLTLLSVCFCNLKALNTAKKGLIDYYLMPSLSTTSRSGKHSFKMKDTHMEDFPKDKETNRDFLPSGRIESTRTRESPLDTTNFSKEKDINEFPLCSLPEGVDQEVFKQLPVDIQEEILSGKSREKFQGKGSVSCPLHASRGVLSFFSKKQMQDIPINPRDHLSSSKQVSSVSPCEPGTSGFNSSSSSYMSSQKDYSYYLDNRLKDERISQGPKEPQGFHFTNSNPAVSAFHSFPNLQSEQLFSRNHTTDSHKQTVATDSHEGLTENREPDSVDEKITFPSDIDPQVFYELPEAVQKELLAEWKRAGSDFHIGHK
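Fluorescent replication assay read twice, at 0 min and 10 min after adding 50 nM (final) substrate. Enzyme (10 nM) and compounds were first incubated 15 min at room temperature; enzyme-free buffer wells were negative controls.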
GLS inhibitor = inhibitors of human glutaminase (GLS); GLS enzymatic activity, qHTS titration; Potency, µM (titrated, usually from 45.5 µM), inactives show at the highest dose activity change, negative = inhibition, usual class: inhibitors; 410,000 compounds, 0.21% hits; AID 624170; note: % is set by controls: 0 for no effect and ±100 for the full control effect
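hKGA in 45 mM KH2PO4 (pH 8.2), 0.02% Tween-20 with compound, then 1mM L-Glutamine (stock as added) plus glutamate oxidase/HRP/Amplex red coupling mix. Fluorescence read initially and after 30 min at RT; signal change reflects glutamate formation.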
Pol eta inh-2 = Pol eta (human) inhibition, cherry-pick confirmation; shares compounds with Pol eta inh-1; Pol eta primer extension, TAMRA/BHQ fluorescence, 10 min; AID 720502; Potency, µM, usual class: inhibitors; 2,600 compounds, 64% hits
The depositor's hits bear a star. Sampled rows, rich in hits. Any-hit rate of the full collection: about 2.4%. Calls come from the whole dose curve; as a rule, active = well fitted curve in the direction sought with a large enough effect; inconclusive = small, poorly fitted or top-dose-only effect, or another doubt; inactive = no such curve, though single readings can be large; an effect the other way counts as inactive or inconclusive. Potency is the fitted concentration of half-maximal effect.

Results for CCn1c(SCC(=O)NC(C)c2ccccc2)nc2ccccc21 (stereo unspecified) ?
Pol beta inh: 21.0%; POLK inh: -14.8%; Pol eta inh-1: 1.0%; APE1 inh: -3.8%; POLI inh: 20.3%; GLS inhibitor: -8.0%

What do the screens show for `COC(=O)c1ccc(Cn2nnc3sc4c(c3c2=O)CCCC4)cc1`?
Pol beta inh: inconclusive; POLK inh: -5.7%; POLI inh: -7.6%; GLS inhibitor: -4.8%

How did CCOc1ccc(OCc2ccc(C(=O)O)o2)cc1 do in these assays?
Pol beta inh: 14.1µM*; POLK inh: -5.3%; Pol eta inh-1: 12.6µM*; APE1 inh: inconclusive; POLI inh: -15.1%; GLS inhibitor: -24.8%; Pol eta inh-2: 60.1*

What do the screens show for `OCC[C@@H]1C[C@H](O)[C@@H](O)[C@@]2(OCc3ccc(CO)cc32)O1`?
GLS inhibitor: -0.3%

What do the screens show for `CCOC(=O)c1c(C)sc(-c2c(-c3cc(C)ccc3C)[nH]c3c2c(=O)[nH]c(=O)n3C)c1O`?
Pol beta inh: inconclusive; POLK inh: -26.3%; POLI inh: 89.1µM*; GLS inhibitor: 14.7%; Pol eta inh-2: inconclusive

Results for O=C(NCC(c1ccco1)N1CCc2ccccc21)C(=O)Nc1ccc(F)cc1F (stereo unspecified) ?
POLK inh: -7.2%; Pol eta inh-1: -23.6%; APE1 inh: 4.4%; POLI inh: 52.0%; GLS inhibitor: 11.6%

What do the screens show for `CSc1ccc(S(=O)(=O)NCC(=O)OCC(=O)N2CC(C)CC(C)C2)cc1[N+](=O)[O-]` (stereo unspecified)?
POLK inh: -11.6%; Pol eta inh-1: -2.7%; APE1 inh: -16.3%; POLI inh: 7.5%; GLS inhibitor: 9.3%

How did O=C1C=C(c2ccc(C(=O)O)cc2)C[C@@H](c2ccc3c(c2)OCO3)C1 do in these assays?
POLK inh: -29.4%; Pol eta inh-1: inconclusive; APE1 inh: -20.4%; POLI inh: inconclusive; GLS inhibitor: 0.5%; Pol eta inh-2: inconclusive

Results for CC(C)Sc1nc2sc3c(c2c2nnc(SCC(=O)NCc4ccco4)n12)CCCC3 ?
Pol beta inh: -10.9%; POLK inh: -17.6%; Pol eta inh-1: 4.47µM*; APE1 inh: -3.7%; POLI inh: inconclusive; GLS inhibitor: -10.1%; Pol eta inh-2: 67.5*

Results for CN(C)N1C(N)=C(C#N)C(c2ccc(F)cc2)C2=C1CCCC2=O (stereo unspecified) ?
Pol beta inh: 24.9%; POLK inh: 0.1%; Pol eta inh-1: -6.0%; APE1 inh: -0.5%; POLI inh: 47.5%; GLS inhibitor: 21.4%

Results for Cc1ccc(NC(=O)Cn2nc(C(F)(F)F)c3c2CCC3)cc1 ?
Pol beta inh: 12.8%; POLK inh: -5.4%; Pol eta inh-1: -9.6%; APE1 inh: -3.2%; POLI inh: 6.0%; GLS inhibitor: 0.0%

Results for Cc1cc2nc3s/c(=C/c4ccc(-c5ccccc5C(=O)O)o4)c(=O)n3c2cc1C ?
Pol beta inh: inconclusive; POLK inh: 0.3%; Pol eta inh-1: 25.1µM*; APE1 inh: -27.1%; POLI inh: -7.2%; GLS inhibitor: inconclusive; Pol eta inh-2: 33.8*

How did Cc1ccc(-c2nc3c(c(SCC(=O)N4CCOCC4)n2)Cc2c(CO)cnc(C)c2O3)cc1 do in these assays?
Pol beta inh: -29.7%; POLK inh: -20.5%; Pol eta inh-1: inconclusive; APE1 inh: 60.2%; POLI inh: 79.4µM*; GLS inhibitor: -6.3%; Pol eta inh-2: inconclusive

How did Cc1ccc(-n2c3nc(=O)[nH]c(=O)c-3cc3cc([N+](=O)[O-])ccc32)cc1C do in these assays?
Pol beta inh: -7.5%; POLK inh: -7.5%; Pol eta inh-1: 20µM*; APE1 inh: 0.9%; POLI inh: 50.3%; GLS inhibitor: inconclusive; Pol eta inh-2: inconclusive

What do the screens show for `NC(=O)c1ccc(N=Cc2ccc([N+](=O)[O-])s2)cc1`?
Pol beta inh: inconclusive; POLK inh: -33.7%; Pol eta inh-1: 31.6µM*; APE1 inh: inconclusive; POLI inh: 50.1µM*; GLS inhibitor: 5.3%; Pol eta inh-2: inconclusive

How did CCOc1ccccc1C(=O)NCCc1cnc[nH]1 do in these assays?
Pol beta inh: 1.2%; POLK inh: 0.0%; Pol eta inh-1: -15.4%; APE1 inh: 12.5%; POLI inh: 11.3%; GLS inhibitor: -3.5%

What do the screens show for `CC(=O)Nc1ccc2cc3ccc(NC(C)=O)cc3nc2c1`?
Pol beta inh: -20.5%; POLK inh: -17.8%; Pol eta inh-1: inconclusive; APE1 inh: 4.9%; POLI inh: inconclusive; GLS inhibitor: 6.8%

Results for COc1ccccc1Cn1c(=S)[nH]c2cc(C(=O)N3CCCC3)ccc2c1=O ?
Pol beta inh: inconclusive; POLK inh: 1.8%; Pol eta inh-1: 6.1%; APE1 inh: 0.5%; POLI inh: 18.7%; GLS inhibitor: inconclusive

What do the screens show for `O=C(CN1C(=O)S/C(=C\c2ccc(C(=O)O)cc2)C1=O)Nc1ccccc1`?
Pol beta inh: -0.5%; POLK inh: -7.8%; Pol eta inh-1: -2.5%; APE1 inh: -7.9%; POLI inh: -18.8%; GLS inhibitor: 1.0%

Results for COC(=O)CS ?
APE1 inh: -0.8%

Results for COc1ccc(C(=O)/C=C/C(=O)N(CC(=O)NC2CCCCC2)CC2CCCO2)c(O)c1 (stereo unspecified) ?
Pol beta inh: -24.7%; POLK inh: 1.6%; Pol eta inh-1: -2.4%; APE1 inh: 3.6%; POLI inh: 17.5%; GLS inhibitor: -18.4%

How did CCc1ccc(NC(=O)C2CCN(S(=O)(=O)c3c(C)noc3/C=C/c3ccco3)CC2)cc1 do in these assays?
Pol beta inh: 13.1%; POLK inh: -1.5%; Pol eta inh-1: -8.8%; POLI inh: inconclusive; GLS inhibitor: -8.4%

Results for COc1cc(Br)c(C(=O)c2nccc3cc(OC)c(OC)cc23)cc1OC ?
Pol beta inh: -1.6%; POLK inh: 9.3%; Pol eta inh-1: 79.4µM*; APE1 inh: -21.5%; POLI inh: 1.78µM*; GLS inhibitor: 3.3%; Pol eta inh-2: inconclusive
